# Paper PMC8384837, “Expanding the binding specificity for RNA recognition by a PUF domain”
# Columns and labels:
# Experiment in all cases: yeast three-hybrid, YBZ-1, SC-Leu-His + 0.5 mM 3-AT, 4 days
# Conditions in all cases: tags: N-Gal4 AD-HA kept; label: inside an RPR1-promoter hybrid RNA with tandem MS2 sites; ssRNA
# PUM1 PUF domain R5-GHS = PUM1 PUF domain R5-GHS (Homo sapiens, UniProt Q14671 828-1176, C1007G;R1008H;Q1011S)
# Method in brief: (§1)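 Sequencing with Illumina followed PCR amplification of the repeat regions from transformants grown four days on SC-Leu (input) or SC-Leu-His + 0.5 mM 3-AT (selection). The transformants were strain YBZ-1 with a LexA–MS2 coat fusion and a HIS3 reporter, carrying Pumilio-1 PUF domain libraries and matching RNA elements. The interaction score is the log change in variant frequency from input to selection, computed in log2 with a pseudocount of 1 for absent variants.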
# PUM1 PUF domain R5-WHV = PUM1 PUF domain R5-WHV (Homo sapiens, UniProt Q14671 828-1176, C1007W;R1008H;Q1011V)
# Method in brief: as §1
# PUM1 PUF domain R6-TFS = target: T1, PUM1 PUF domain R6-TFS (Homo sapiens, UniProt Q14671 828-1176, N1043T;Y1044F;Q1047S)
# T1 sequence: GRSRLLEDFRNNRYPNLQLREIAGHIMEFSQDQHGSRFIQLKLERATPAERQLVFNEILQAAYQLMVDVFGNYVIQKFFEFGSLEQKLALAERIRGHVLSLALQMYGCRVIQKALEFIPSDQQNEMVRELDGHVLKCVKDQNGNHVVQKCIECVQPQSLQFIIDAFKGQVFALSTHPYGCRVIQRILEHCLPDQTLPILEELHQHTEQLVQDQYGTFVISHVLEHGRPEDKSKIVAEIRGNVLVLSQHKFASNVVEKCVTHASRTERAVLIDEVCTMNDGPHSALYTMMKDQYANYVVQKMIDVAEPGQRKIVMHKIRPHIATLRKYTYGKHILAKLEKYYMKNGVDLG
# Method in brief: as §1
# PUM1 PUF domain R5-DRT = PUM1 PUF domain R5-DRT (Homo sapiens, UniProt Q14671 828-1176, C1007D;Q1011T)
# Method in brief: as §1
# PUM1 PUF domain R3-MCR = PUM1 PUF domain R3-MCR (Homo sapiens, UniProt Q14671 828-1176, C935M;R936C;Q939R)
# Method in brief: as §1
# PUM1 PUF domain R8-LFQ = PUM1 PUF domain R8-LFQ (Homo sapiens, UniProt Q14671 828-1176, N1122L;Y1123F)
# Method in brief: as §1
# PUM1 PUF domain R7-KGQ = PUM1 PUF domain R7-KGQ (Homo sapiens, UniProt Q14671 828-1176, S1079K;N1080G;E1083Q)
# Method in brief: as §1
# PUM1 PUF domain R7-RQN = PUM1 PUF domain R7-RQN (Homo sapiens, UniProt Q14671 828-1176, S1079R;N1080Q;E1083N)
# Method in brief: as §1
# PUM1 PUF domain R5-RWF = PUM1 PUF domain R5-RWF (Homo sapiens, UniProt Q14671 828-1176, C1007R;R1008W;Q1011F)
# Method in brief: as §1
# PUM1 PUF domain R3-LSE = PUM1 PUF domain R3-LSE (Homo sapiens, UniProt Q14671 828-1176, C935L;R936S;Q939E)
# Method in brief: as §1
# Sequence of PUM1 PUF domain R7-RQN (Q14671 828-1176 S1079R/N1080Q/E1083N): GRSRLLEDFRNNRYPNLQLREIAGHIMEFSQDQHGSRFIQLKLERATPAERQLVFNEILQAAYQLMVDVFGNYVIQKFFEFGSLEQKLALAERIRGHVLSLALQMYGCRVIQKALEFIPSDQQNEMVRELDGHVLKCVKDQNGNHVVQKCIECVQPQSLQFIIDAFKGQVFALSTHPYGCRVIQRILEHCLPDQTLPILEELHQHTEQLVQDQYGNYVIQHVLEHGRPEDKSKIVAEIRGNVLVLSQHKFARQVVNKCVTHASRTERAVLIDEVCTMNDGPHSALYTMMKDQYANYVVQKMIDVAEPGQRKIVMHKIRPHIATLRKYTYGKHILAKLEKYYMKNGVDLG
# Sequence of PUM1 PUF domain R8-LFQ (Q14671 828-1176 N1122L/Y1123F): as the sequence (Q14671 828-1176 S1079R/N1080Q/E1083N) above, with R252S, Q253N, N256E, N295L, Y296F counted along it
# Sequence of PUM1 PUF domain R3-LSE (Q14671 828-1176 C935L/R936S/Q939E): as the sequence (Q14671 828-1176 S1079R/N1080Q/E1083N) above, with C108L, R109S, Q112E, R252S, Q253N, N256E counted along it
# Sequence of PUM1 PUF domain R7-KGQ (Q14671 828-1176 S1079K/N1080G/E1083Q): as the sequence (Q14671 828-1176 S1079R/N1080Q/E1083N) above, with R252K, Q253G, N256Q counted along it
# Sequence of PUM1 PUF domain R5-RWF (Q14671 828-1176 C1007R/R1008W/Q1011F): as the sequence (Q14671 828-1176 S1079R/N1080Q/E1083N) above, with C180R, R181W, Q184F, R252S, Q253N, N256E counted along it
sequence,measurement,setting,value
GGCUAGAACUAGUGGAUCCCCCGGCGCCCGGCGGCUCGAGCCCGGGUAAGUGUAAAUAGUCUGCAUGCCGCCGGGCGCCAUGCCUGCAGGUCGACUCUAGAAAACAUG,binding signal,PUM1 PUF domain R5-GHS,3.25 log2 enrichment (interaction score)
same,binding signal,PUM1 PUF domain R5-WHV,1.26 log2 enrichment (interaction score)
same,binding signal,PUM1 PUF domain R6-TFS,4.51 log2 enrichment (interaction score)
same,binding signal,PUM1 PUF domain R5-DRT,2.42 log2 enrichment (interaction score)
GGCUAGAACUAGUGGAUCCCCCGGCGCCCGGCGGCUCGAGCCCGGGUAAGUGUAAUUAGUCUGCAUGCCGCCGGGCGCCAUGCCUGCAGGUCGACUCUAGAAAACAUG,binding signal,PUM1 PUF domain R3-MCR,4.47 log2 enrichment (interaction score)
GGCUAGAACUAGUGGAUCCCCCGGCGCCCGGCGGCUCGAGCCCGGGUAAGCGUAAAUAGUCUGCAUGCCGCCGGGCGCCAUGCCUGCAGGUCGACUCUAGAAAACAUG,binding signal,PUM1 PUF domain R8-LFQ,2.86 log2 enrichment (interaction score)
GGCUAGAACUAGUGGAUCCCCCGGCGCCCGGCGGCUCGAGCCCGGGUAAGUGUCAAUAGUCUGCAUGCCGCCGGGCGCCAUGCCUGCAGGUCGACUCUAGAAAACAUG,binding signal,PUM1 PUF domain R5-WHV,2.8 log2 enrichment (interaction score)
same,binding signal,PUM1 PUF domain R5-DRT,1.84 log2 enrichment (interaction score)
GGCUAGAACUAGUGGAUCCCCCGGCGCCCGGCGGCUCGAGCCCGGGUAAGUGUGAAUAGUCUGCAUGCCGCCGGGCGCCAUGCCUGCAGGUCGACUCUAGAAAACAUG,binding signal,PUM1 PUF domain R5-DRT,2.11 log2 enrichment (interaction score)
GGCUAGAACUAGUGGAUCCCCCGGCGCCCGGCGGCUCGAGCCCGGGUAAGUUUAAAUAGUCUGCAUGCCGCCGGGCGCCAUGCCUGCAGGUCGACUCUAGAAAACAUG,binding signal,PUM1 PUF domain R7-KGQ,5.56 log2 enrichment (interaction score)
same,binding signal,PUM1 PUF domain R7-RQN,3.78 log2 enrichment (interaction score)
GGCUAGAACUAGUGGAUCCCCCGGCGCCCGGCGGCUCGAGCCCGGGUAAGUCUAAAUAGUCUGCAUGCCGCCGGGCGCCAUGCCUGCAGGUCGACUCUAGAAAACAUG,binding signal,PUM1 PUF domain R7-RQN,0.64 log2 enrichment (interaction score)
GGCUAGAACUAGUGGAUCCCCCGGCGCCCGGCGGCUCGAGCCCGGGUAAGUGUUAAUAGUCUGCAUGCCGCCGGGCGCCAUGCCUGCAGGUCGACUCUAGAAAACAUG,binding signal,PUM1 PUF domain R5-RWF,4.13 log2 enrichment (interaction score)
GGCUAGAACUAGUGGAUCCCCCGGCGCCCGGCGGCUCGAGCCCGGGUAAGUGUAAGUAGUCUGCAUGCCGCCGGGCGCCAUGCCUGCAGGUCGACUCUAGAAAACAUG,binding signal,PUM1 PUF domain R3-LSE,2.76 log2 enrichment (interaction score)
